Among the test systems are T-47D breast; BT-549 breast; MDA-MB-435 melanoma; SW-620 colon; MCF7 breast; HCT-116 colon; HCC-2998 colon; KM12 colon.
What all share (test): NCI-60 one-dose screen, 48 h (100 = growth as untreated, 0 = no growth, -100 = all killed)
Details in all cases: 10 µM unless noted

Among the data in PubChem BioAssay (NCI) are growth values, retold here.

SMILES strings stand for the structures. The panel holds about 83,000 compounds, 20% with a hit somewhere; the sample as a whole holds those more often.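 Method: cells in 96-well plates; compound added at one concentration; 48 h incubation; percent growth measured; values under 10 scored active.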 A number with no mark means an inactive call. Calls of active or inactive are those of the source.

On to `COc1ccc(C(=O)COc2cccc(/C=C3\CSc4ccc(Cl)cc4C3=O)c2)cc1`, for which the growth in the assay with T-47D breast was 70.4%; with BT-549 breast it was 42.5%; in the assay with MDA-MB-435 melanoma, 93.2%; in the assay on SW-620 colon, -65.9% (active); in the assay with MCF7 breast, -11.8% (active); in the assay on HCT-116 colon, 53.9%. Also, the growth in the assay with HCC-2998 colon is 95.2%.

With `O=C1C(=O)/C(=C/c2ccccc2)CCCCCC/C1=C/c1ccccc1`, the growth is 47.6% in the assay on T-47D breast; 16.4% in the assay on BT-549 breast; -41.8% (active) in the assay on MDA-MB-435 melanoma; -19.1% (active) in the assay on SW-620 colon; 6.04% (active) in the assay with MCF7 breast; -23.7% (active) in the assay on HCT-116 colon. The growth is -22.3% (active) in the assay on HCC-2998 colon and -23.6% (active) with KM12 colon.

Take `OCCN1CCN(CCCN2c3ccccc3Sc3ccc(C(F)(F)F)cc32)CC1`: the growth in the assay with T-47D breast is 54.5%; in the assay with BT-549 breast, 53%; in the assay on MDA-MB-435 melanoma, -46.1% (active); in the assay with SW-620 colon, -31.2% (active); in the assay on MCF7 breast, 18.3%; in the assay on HCT-116 colon it was 2.28% (active). The results for the growth in the assay on HCC-2998 colon and with KM12 colon were -83.2% (active) and 9.9% (active), respectively.

With `c1ccc(N2c3nc4ccccc4cc3Sc3cc4ccccc4nc32)nc1`, the growth in the assay on T-47D breast is 82.6%; in the assay on BT-549 breast, 93.2%; in the assay on MDA-MB-435 melanoma, 115%; in the assay on SW-620 colon it was 90.8%; with MCF7 breast, 74%; with HCT-116 colon, 98.5%. In the assay on HCC-2998 colon, the growth was 113%.

`NC(=O)NC1(C(=O)O)CCCC1`: the growth with T-47D breast is 93.6%; in the assay with BT-549 breast, 111%; in the assay on MDA-MB-435 melanoma it was 107%; with SW-620 colon it was 109%; in the assay on MCF7 breast, 98.9%; in the assay with HCT-116 colon, 115%. The growth in the assay with HCC-2998 colon was 108%; in the assay with KM12 colon, 107%.

Turning to `Cc1ccc(-c2cc(-c3ccccc3)n(-c3ccccc3)n2)cc1`, the growth is 74.6% in the assay with T-47D breast; 101% in the assay with BT-549 breast; 89% in the assay with MDA-MB-435 melanoma; 99.9% in the assay on SW-620 colon; 97.5% in the assay with MCF7 breast; 29.9% with HCT-116 colon. The growth with HCC-2998 colon was 99.1%; with KM12 colon, 106%.

Turning to `c1ccc2nc(Cn3c[n+](Cc4ccc5ccccc5n4)c4ccccc43)ccc2c1`, the growth is 10.6% with T-47D breast; 8.39% (active) in the assay on BT-549 breast; 9.62% (active) in the assay with MDA-MB-435 melanoma; 45.3% in the assay on SW-620 colon; 22.9% in the assay with MCF7 breast; 18.1% with HCT-116 colon. Further, the growth is 32.9% in the assay with HCC-2998 colon and 21.9% with KM12 colon.

Take `CN1CCN(c2nc3scc(-c4ccccc4)c3c(=O)[nH]2)CC1`: the growth is 104% in the assay on T-47D breast; 104% in the assay on BT-549 breast; 99.7% in the assay with MDA-MB-435 melanoma; 95.4% with SW-620 colon; 92.5% in the assay on MCF7 breast; 91.9% with HCT-116 colon. In addition, the growth in the assay on HCC-2998 colon is 99.5%; with KM12 colon it was 94.1%.

As to `Cc1sc2nc(NCc3ccccc3)[nH]c(=O)c2c1C`, the growth in the assay on T-47D breast is 31.6%; in the assay with BT-549 breast it was 53.9%; in the assay with MDA-MB-435 melanoma, -31% (active); in the assay with SW-620 colon it was 26%; in the assay with MCF7 breast it was 31%; in the assay on HCT-116 colon it was 24.5%. The growth was 87.7% in the assay with HCC-2998 colon and 36.2% with KM12 colon.

`COc1cc(/C=C/C(=O)c2c(C)n([O-])c3ccccc3[n+]2=O)cc(OC)c1OC`: the growth in the assay with T-47D breast is 34.9%; with BT-549 breast it was 27.3%; with MDA-MB-435 melanoma, 46.3%; in the assay with SW-620 colon it was 43.7%; in the assay with MCF7 breast it was 20.8%; with HCT-116 colon, 30.6%. For the same compound, the growth in the assay on HCC-2998 colon was 60.5%; in the assay on KM12 colon, 61.2%.

With `CC(=O)O[C@H]1CC[C@@]2(C)C(=CC[C@@H]3[C@@H]2CC[C@]2(C)C(c4cccnc4)=CC[C@@H]32)C1`, the growth in the assay with T-47D breast was 47.2%; in the assay with BT-549 breast, 63.4%; in the assay with MDA-MB-435 melanoma it was 34.5%; with SW-620 colon, 76.4%; in the assay on MCF7 breast, 46%; in the assay on HCT-116 colon it was 54.1%. For the same compound, the growth in the assay with HCC-2998 colon was 65.1%; in the assay with KM12 colon, 53.7%.

Consider `CCCCCN1C(=O)CCC1=O`, for which the growth in the assay on T-47D breast was 95.5%; in the assay with BT-549 breast it was 103%; in the assay on MDA-MB-435 melanoma it was 102%; in the assay on SW-620 colon, 111%; with MCF7 breast, 98.4%; with HCT-116 colon, 105%. The results for the growth in the assay on HCC-2998 colon and in the assay on KM12 colon were 103% and 94.5%, respectively.

Turning to `C(=C1c2ccccc2-c2ccccc21)c1ccncc1`, the growth in the assay with T-47D breast was 72.2%; in the assay with BT-549 breast it was 38.6%; in the assay on MDA-MB-435 melanoma, -21.7% (active); with SW-620 colon, 17.1%; in the assay with MCF7 breast, 18.8%; in the assay on HCT-116 colon it was 16.4%. In addition, the growth is 66.6% with HCC-2998 colon and 18.5% in the assay with KM12 colon.

`CN(C)c1ccc(-c2nc3ncc(Br)cc3o2)cc1`: the growth with T-47D breast was 75.7%; with BT-549 breast it was 78.3%; in the assay with MDA-MB-435 melanoma, 115%; in the assay with SW-620 colon, 99.3%; with MCF7 breast, 97.6%; in the assay with HCT-116 colon it was 86.8%. Besides, the values for the growth in the assay on HCC-2998 colon and in the assay with KM12 colon were 85% and 113%, respectively.

On to `CCCCc1n(Cc2ccc3ccccc3c2)cc[n+]1Cc1ccc2ccccc2c1`, for which the growth in the assay on T-47D breast is -1.14% (active); in the assay on BT-549 breast it was -76.4% (active); with MDA-MB-435 melanoma, -77.5% (active); with SW-620 colon, 1.48% (active); in the assay with MCF7 breast it was -42.3% (active); in the assay on HCT-116 colon, -97.2% (active). Besides, the figures for the growth in the assay with HCC-2998 colon and in the assay with KM12 colon were -5.21% (active) and -82.5% (active), respectively.

Regarding `C[C@]12CCC(=O)C=C1CCC1C2[C@@H](O)C[C@@]2(C)C1CC[C@]2(O)C(=O)COC(=O)CCC(=O)O` (stereo partly specified), the growth in the assay on T-47D breast is 114%; in the assay on BT-549 breast, 100%; in the assay with MDA-MB-435 melanoma, 96.3%; in the assay on SW-620 colon, 113%; in the assay on MCF7 breast, 102%; with HCT-116 colon, 106%. Moreover, the figures for the growth with HCC-2998 colon and in the assay with KM12 colon were 98% and 109%, respectively.
